Screens: PubChem BioAssay, National Center for Advancing Translational Sciences (NCATS)
Shown are actives, neighbours in structure and some others; about 10% of the full set was active somewhere.
MmCpn inh – Inhibitors of TCP-1 ring complex (TRiC) of Methanococcus maripaludis (MmCpn): qHTS. Chaperonin Mm-Cpn (Methanococcus maripaludis). purified Mm-Cpn ATPase, ADP Transcreener TR-FRET. Potency, µM (titrated, usually from 76.9 µM), for the others: top-dose activity, negative = inhibition, most hits filed as inhibitors. 0.031% of 330,000 active; also: potency is read from the fitted curve at half-maximal effect; nearly all actives have a fitted effect of over 80% in size
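Eu-cryptate anti-ADP/ADP-d2 competition gives a ratio inversely related to ADP. Enzyme at 25 nM was pre-exposed to compound for 10 min, then given 10 uM ATP for 30 min, 37°C throughout.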
CCT chaperon mod – High-Throughput Screening for Modulators of Cytosolic Chaperonin Activity | purified chaperonin ATPase assay, HTRF ADP detection, 30 min | activity change, % (concentration not given with the values), hits read low | 0.3% of 360,000 active; in the data active = activity change below about -30%
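ATPase activity: ADP formed was measured by HTRF Transcreener (665/615 nm ratio) after 30 min at 37 deg C with 10 uM ATP. Compounds screened at one 76 uM concentration against 40 or 20 nM TRiC in Tris pH 7.4/KCl/MgCl2/DTT buffer.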
PLK1 PBD block – qHTS for Inhibitors of PLK1-PDB (polo-like kinase 1 - polo-box domain): Primary Screen; Plk1 PBD binding of FITC phosphopeptide, fluorescence polarization; Potency, µM, inactives show max response, negative = inhibition, most hits filed as inhibitors; Serine/threonine-protein kinase PLK1 (Homo sapiens), P53350; 2.8% of 360,000 active; also: potency is read from the fitted curve at half-maximal effect; series mostly up to about 57 µM; nearly all actives have a fitted effect of over 65% in size
G9a block – qHTS Assay for Inhibitors of Histone Lysine Methyltransferase G9a | G9a H3K9 monomethylation, AlphaScreen, 2 h | 8.8% of 350,000 active | Potency, µM (highest dose often 102 µM), for inactives: at the top dose activity, negative = inhibition, most hits filed as inhibitors; also: potency is read from the fitted curve at half-maximal effect; nearly all actives have a fitted effect of over 75% in size
Target sequence (Q96KQ7 913-1193 limits assumed): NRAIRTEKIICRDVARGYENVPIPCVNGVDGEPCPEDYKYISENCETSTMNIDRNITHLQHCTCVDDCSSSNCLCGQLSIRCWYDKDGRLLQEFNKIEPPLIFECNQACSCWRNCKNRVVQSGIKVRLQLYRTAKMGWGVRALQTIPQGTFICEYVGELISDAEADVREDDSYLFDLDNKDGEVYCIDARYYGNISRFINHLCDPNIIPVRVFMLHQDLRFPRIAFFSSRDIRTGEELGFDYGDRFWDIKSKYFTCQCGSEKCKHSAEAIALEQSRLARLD
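Readings reflect AlphaScreen signal from monomethyl-H3K9 antibody detection. HMT at 20 nM; substrate b-H3K9 500 nM; cofactor SAM 20 uM; 2 h RT reaction; compounds tested as titrations in qHTS with 15 min preincubation.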
Sfp PPTase inh – qHTS Assay for Inhibitors of Bacillus subtilis Sfp phosphopantetheinyl transferase (PPTase) | 3.5% of 310,000 active | AID 1490, 2009 | Biochemical Sfp PPTase activity, qHTS | 4'-phosphopantetheinyl transferase ffp (Bacillus subtilis), Q9F4F7 | Potency, µM, without a hit: largest response in the series, negative = inhibition, hits mostly inhibitors;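 also: the enzyme is Sfp with the accession as filed and its product quenches rhodamine fluorescence; potency is read from the fitted curve at half-maximal effect; 0% = enzyme reaction without inhibitor and -100% = no enzyme wells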
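Buffer: 50 mM Hepes-Na pH 7.6, 10 mM MgCl2, 0.01% Nonidet P-40, 0.01% BSA. Enzyme 15 nM, pre-exposed to compound 15 min; substrates then added and fluorescence change tracked over 30 min.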
VDR inh – Inhibitors of the vitamin D receptor (VDR): qHTS; Vitamin D3 receptor (Homo sapiens), P11473; VDR-SRC2-3 peptide fluorescence polarization, 2 h; Potency, µM, without a hit: max response, negative = inhibition, most hits filed as inhibitors; 0.93% of 400,000 active; AID 504847, 2011; also: potency is read from the fitted curve at half-maximal effect
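The screen uses fluorescence polarization to detect compounds that interfere with recruitment of the SRC2-3 coactivator peptide to VDR; plates are read after 2 h at room temperature.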
* marks the source's active call; other numbers are inactive results; ? = inconclusive; . = not tested or not shown; ! = repeats disagree; [ ] = remark or other dose. Unless noted, calls follow the shape of the dose curve; as a rule, active = well fitted curve in the direction sought with a large enough effect; inconclusive = small, poorly fitted or top-dose-only effect, or another doubt; inactive = no such curve, though single readings can be large; an effect the other way counts as inactive or inconclusive. Unless noted, % is scaled to controls: 0 for no effect and ±100 for the full control effect.

SMILES	MmCpn inh	CCT chaperon mod	PLK1 PBD block	G9a block	Sfp PPTase inh	VDR inh
COCCCNC(=O)c1c(N)n(/N=C/c2cccs2)c2nc3ccccc3nc12	0%	1	-18%	6%[12.7 µM]	11%	-7%
O=C(CNCc1ccco1)Nc1cccc(S(=O)(=O)N2CCCCC2)c1	-12%	-4	-10%	3.5µM*	-26%	-12%
COc1ccc2nc(NC(=O)c3nc(S(=O)(=O)Cc4ccccc4)ncc3Cl)sc2c1	.	.	.	0%[59 µM]	.	2%
CCc1nc(SCC(=O)c2cccs2)c2oc3ccccc3c2n1	-6%	0	-8%	31%[59 µM]	35µM*	-20%
O=[N+]([O-])c1cccc(-c2nc(NCc3ccccc3)c3ccccc3n2)c1	-14%	0	-10%	?	2%	-12%
CC(C)c1ccc(Nc2nnc(SC3CCOC3=O)s2)cc1 (configuration not stated)	-3%	-1	3%	3%[59 µM]	-5%	-4%
CCOC(=O)C1CCCN(Cc2nc(N)nc(Nc3ccc(OC)cc3)n2)C1 (configuration not stated)	-1%	-5	27µM*	-8%[12.7 µM]	8%	-21%
CCN(CC)C(=O)c1sc2c(c1C)c(=O)n(Cc1ccccc1)c(=O)n2CC(=O)Nc1ccc(OC)cc1	.	.	.	2%[59 µM]	.	14%
O=C1CCCCCN1C(=O)c1ccc(C(=O)N2CCCCCC2=O)cc1	1%	1	30µM*	6%	14%	-2%
O=C1NCCC/C1=N/Nc1ccc(F)cc1	1%	-5	-9%	?	12%	-25%
CCOc1ccc(CCNC(=O)c2ccc(CS(=O)Cc3ccc(Cl)cc3)o2)cc1OCC (configuration not stated)	2%	-1	-3%	0%	7%	-2%
CC(C)(C)c1csc(NC(=O)c2cccnc2)n1	0%	-3	2%	20%[59 µM]	9%	-4%
Cc1ccc(/C=N/n2c(-c3ccncc3)n[nH]c2=S)s1	1%	-1	-16%	.	63µM*	-7%
Cc1ccc(NC2SC(=O)N(Cc3cccc(C(=O)O)c3)C2=O)c(C)c1 (configuration not stated)	-1%	-1	?	-36%	0%	91%
COc1ccc2c(c1)C(=O)[C@H](OC(=O)NS(=O)(=O)c1ccc(F)cc1)[C@@H](c1ccc(OC)c(Br)c1)O2	.	.	.	.	-17%	2%
COc1ccc(-c2nc(S(=O)(=O)c3ccc(C)cc3)c(N3CCCCC3)o2)cc1	.	.	.	3.5µM*	.	89µM*
COc1ccc(Cn2nnnc2C(c2cccs2)N2CCN(c3ccccc3)CC2)cc1 (configuration not stated)	0%	1	0%	9%[59 µM]	-3%	10%
CCOC(=O)c1c(S(=O)(=O)NCC(=O)N(C)Cc2ccccc2)c(C)n(C)c1C	.	.	.	-7%[59 µM]	.	6%
CCOc1ccc(CCNC(=O)/C=C/c2ccco2)cc1OCC	-1%	0	-24%	35µM*	-29%	-5%
CCOC(=S)NC(=O)c1sc2ccccc2c1Cl	-19%	0	?	28%[0.501 µM]	45µM*	-13%
CCc1nc(N2CCN(C(=O)CCl)CC2)c2c3c(sc2n1)CC(C)CC3 (configuration not stated)	-2%	1	-5%	79µM*	-25%	?
C#CCOCCOCCOCCNc1nc(N2CCN(C(=O)[C@H](C(C)C)n3cc(CCO)nn3)CC2)nc(N2CCN(C(=O)[C@H]([C@@H](C)CC)n3cc(CCCCN)nn3)CC2)n1	-2%	-1	-14%	50µM*	-7%	0%
C#CCOCCOCCOCCNc1nc(N2CCN(C(=O)[C@H](CCC(=O)O)n3cc(C(N)CO)nn3)CC2)nc(N2CCN(C(=O)[C@H](CCC(=O)O)n3cc(C(N)CO)nn3)CC2)n1 (some centres not stated)	1%	.	.	?	-24%	.
O=C(/C=C/c1ccccc1Cl)NC1CCCCC1	-1%	-1	-19%	60%	4%	-6%
COc1ccc(-n2c(=O)c(-c3cccs3)nc3cnc(N4CCNCC4)nc32)cc1	.	.	.	3%[12.7 µM]	?	1%
Oc1ccc2ccccc2c1C=NC1CCCCC1	-3%	1	?	8.9µM*	-28%	-14%
Cc1c(C(=O)NC(=S)Nc2ccc(NC(=O)c3cccs3)cc2)oc2ccccc12	1%	-2	-6%	1.4µM*	8.9µM*	-19%
